Some structures have more than one record in an assay (separate samples or runs), and their calls can disagree. Activity calls are given as the source filed them. Rule for the calls: active = hit-call score of the fitted dose curve at least 0.9, where 1 is the maximum; inactive = score below 0.9.

Read-out in this assay: Glutamate-cysteine ligase regulatory (GCLM), GCLM (gene 2730)
The assay can be described thus: LTEA_HepaRG_GCLM: Life Technologies and Expression Analysis (LTEA) Assay for Glutamate-cysteine ligase regulatory (GCLM) using HepaRG (AID 2283500). The note with it: mRNA level, 48 h; actives raise or lower the signal. The procedure: LTEA_HepaRG is a cell based, multiplexed-readout assay that uses HepaRG, a human liver cell line, with measurements taken at 48 hours after chemical dosing on a 96-well plate.LTEA_HepaRG_GCLM is one of 102 assay component(s) measured in the LTEA HepaRG cell culture assay. It is a marker of Cell proliferation, survival, death.Data from the assay component LTEA_HepaRG_GCLM was analyzed into 1 endpoint. This assay endpoint, LTEA_HepaRG_GCLM, was analyzed with bidirectional fitting relative to DMSO as the negative control and baseline of activity. Using a type of inducible reporter, measures of mRNA induction for gain or loss-of-signal activity can be used to understand regulation of transcription factor activity. To generalize the intended target to other relatable targets, this assay endpoint is annotated to the ligase intended target family, where the subfamily is C-N ligase.
A total of 1060 chemcials from the ToxCast library were tested in eight-point concentration-response experiments. Cell culture and cytotoxicity assays were conducted at Thermo Fisher Scientific's Custom Services facility (Madison, WI). A single lot of human HepaRG cells (Thermo Fisher Scientific, Frederick, MD) was used for the cell culture experiments. 96-well format collagen type I coated plates of human HepaRG cells were prepared using established methods. Briefly, cryopreserved HepaRG cells were thawed, plated at a density of approximately 100,000 cells/well in HepaRG Thaw, Plate, and General Purpose media (HPRG770, Thermo Fisher Scientific), and incubated for 48 hours. 0.5% DMSO was selected as vehicle control to balance the requisite need of DMSO in HepaRG cultures to maintain differentiation (for example, baseline metabolism, proportions of hepatocytes vs. cholangiocytes), while enabling further hepatic receptor pathway activation (for example, PXR and CAR) in response to chemical exposure. 48 hours after plating, the culture medium was replaced with HepaRG Serum-Free Incudtion Media. Cells were exposed to each test chemical in duplicate and maintained in CO2 incubators for another 48 hours. Chemical plates were thawed to room temperature and 200x concentrations of treatment groups were prepared. 8-point conentration-reponse curves were made with the highest exposure at 100 uM, followed by half-log dilutions, all in 0.5% DMSO. Each test plate contained variouse controls, induction positive controls (1mM phenobarbital), cytotoxicity positive controls ([…] aflatoxin B1), vehicle controls (0.5% DMSO), and total lysis controls (0.5% DMSO). Cell morphology images were taken using an Essen IncuCyte FLR automated microscope, with six 96-well plates imaged in about 24 minutes. Images were captured and exported and JPEG files. Spent culture media was transfered to black-well plates for the LDH assay, and remaining media was sorted at -80 C for later use. Cells were treated with RLT buffer and frozen until shipped for gene expression analysis. Total RNA was isolated from the cell suspension in 75 uL of Buffer RLT (Qiagen, Germantown, MD 20874) by Quintiles/Expression Analysis (Durham, NC) using a custom isolation procedure. Total RNA from each plate well was transferred to a preamplification plate. Fluidigm's 96.96 Dynamic ArrayTM (Fluidigm, Amsterdam, the Netherlands) technology was used for gene expression analyses by quantitative reverse transcription polymerase chain reaction (qRT-PCR, performed by Quintiles/Expression Analysis, Durham, NC)89. Standard TaqManTM Assays (Applied Biosystems/ThermoFisher Scientific, Foster City, CA) were used to assess the expression of 93 genes selected based on their selectivity and sensitivity to important hepatic receptors known to be modulated by environmental chemicals; importance in human hepatocyte functionality; and hepatotoxicity. […]
As to `Cn1sc(Cl)cc1=O`, the call was inactive.

In the case of `CC12CC1(C)C(=O)N(c1cc(Cl)cc(Cl)c1)C2=O` (configuration not stated), the compound was called inactive.

Consider `CN(C)N=O`, for which the compound was classed as inactive.

In the case of `CC(C)(C)CC(C)(C)c1ccc(O)cc1`, the outcome was inactive.

As usually defined, the AC50 is the midpoint of the concentration-response curve, whichever way the signal moves. On to `CCN1CCC2(CC1)COc1cc3c(cc12)N(C(=O)c1ccc(-c2ccc(-c4nnc(C)o4)cc2C)cc1)CC3`, for which the AC50 was 26.8 µM (active).

Consider `CC(C)(C)c1cc(O)ccc1O`, for which the call was inactive.

For the compound `CC(C)(OO)c1ccccc1`, the outcome was inactive.

Regarding `O=c1[nH]c(=O)[nH]c(=O)[nH]1`, the compound was called inactive.

`O=C1C2(Cl)C3(Cl)C4(Cl)C(Cl)(Cl)C5(Cl)C3(Cl)C1(Cl)C5(Cl)C24Cl` (configuration not stated): the AC50 is 88.5 µM (active).

On to `C=C(C)C(=O)[O][Sn]([CH2]CCC)([CH2]CCC)[CH2]CCC`, for which the AC50 was 88.7 µM (active).

For the compound `C=CC(=O)OCCCCCC(C)C`, the call was inactive.

`ClC1(Cl)C2(Cl)C3(Cl)C4(Cl)C(Cl)(Cl)C5(Cl)C3(Cl)C1(Cl)C5(Cl)C24Cl` (configuration not stated): the call was inactive.

Take `CC(C)(c1ccccc1)c1ccc(O)c(C(C)(C)c2ccccc2)c1`: the AC50 was 50 µM (active).

Consider `CCC(=O)C(CC(C)N(C)C)(c1ccccc1)c1ccccc1` (configuration not stated), for which the call was inactive.

`O=C(O)C(Cl)(Cl)Cl`: the outcome was inactive.

For `O=C(O)C(F)(F)C(F)(F)C(F)(F)C(F)(F)C(F)(F)C(F)(F)C(F)(F)C(F)(F)C(F)(F)C(F)(F)F`, the result was inactive.

For `O=C(Nc1ccc2[nH]ccc2c1)c1cc2cc(F)ccc2n1Cc1cccc(F)c1`, the AC50 is 27.8 µM (active).

In the case of `C[C@]12CCC(=O)C[C@@H]1CC[C@@H]1[C@@H]2CC[C@]2(C)[C@@H](O)CC[C@@H]12`, the compound was classed as inactive.

For the compound `CC(=O)[O][Hg][c]1ccccc1`, the AC50 is 23 µM (active).

Turning to `ClCC(Cl)CCl`, the outcome was inactive.

With `COc1cc(-c2ccc(N)c(OC)c2)ccc1N`, the AC50 is 50 µM (active) and the compound was called inactive.

As to `CCOP(=S)(OCC)Oc1nc(Cl)c(Cl)cc1Cl`, the outcome was inactive.

In the case of `C[C@@H]1C[C@@H]([C@H](O)CC2CC(=O)NC(=O)C2)C(=O)[C@@H](C)C1`, the half-maximal activity concentration (AC50) was 17.9 µM (active).

Regarding `NC(=O)O`, the result was inactive.

`CCOP(=S)(OCC)SCSP(=S)(OCC)OCC`: the outcome was inactive.

Turning to `Oc1cccc2cccnc12`, the result was inactive.

Consider `O=C(O)C(F)(F)C(F)(F)C(F)(F)C(F)(F)C(F)(F)C(F)(F)F`, for which the compound was called inactive.

For `O=[N+]([O-])c1ccc(O)c([N+](=O)[O-])c1`, the AC50 was 12.2 µM (active).

As for `CCC(C)(C)c1ccc(O)c(C(C)(C)CC)c1`, the compound was called inactive.

Consider `Cc1ccccc1N`, for which the compound was called inactive.

For `CCCCCCCCc1ccc(O)cc1`, the call was inactive.

For the origin of these results see PubChem BioAssay (EPA / NIEHS).
